Reference: PubChem BioAssay AID743279 (National Center for Advancing Translational Sciences (NCATS), 2014)
About 17,000 (4.7%) of roughly 360,000 compounds were called active. About 5% were inconclusive and are not listed. Rule as the data show it: active = activity change below about -50%; inconclusive = mostly about -30% to -49%; inactive = weaker than that. This excerpt belongs to a sample that is enriched for actives.

assay: qHTS for Inhibitors of Inflammasome Signaling: IL-1-beta AlphaLISA Primary Screen; settings: THP-1 LPS/ATP IL-1B secretion, 16 h; at 57.5 µM, stronger effect = lower value
Outline: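 Secreted IL-1B measured by AlphaLISA bead assay after 16 h compound exposure of THP-1 cells; compounds (final up to 57.5 uM) added 1 h before LPS (250 ng/mL) and ATP (1.25 mM) stimulation; lower signal means less secretion.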
% is scaled to controls: 0 for no effect and ±100 for the full control effect.

Activity change, inactive:
CC(C)c1cccc(-c2csc(C(O)c3ccccc3)n2)c1 (stereo not given) 43.6%, CN(CC(=O)NCc1ccc2c(c1)OCO2)CC(=O)Nc1ccc(F)c(F)c1F -7.29%, COc1ccccc1NC(=O)C[n+]1ccccc1 33.7%, Cc1ccc(NC(=S)NC(NC(=O)Cc2cccc3ccccc23)C(Cl)(Cl)Cl)cc1 (stereo not given) 1.31%, O=C(CC[C@H]1O[C@@H](n2ccc(=O)[nH]c2=O)[C@H](O)[C@@H]1O)N[C@H](Cc1ccccc1)C(=O)NCc1ccco1 17.1%, CCOC(=O)[C@]12CCCC=C1N(CCC1=CCCCC1)C(=O)[C@H](CC(=O)NCCCOC)C2 60.5%, NC(=O)NC(CC(=O)NNC(=O)c1ccccn1)c1ccc(Cl)cc1 (stereo not given) 99.7%, CCCCn1nnnc1NCc1cc(OC)c(OC)c(OC)c1 25.2%, CCN(CC)CCN(C)C(c1ccnc2ccccc12)c1nnnn1-c1ccc2c(c1)OCCO2 (stereo not given) -3.67%, OC(c1ccccc1)(c1ccccc1)C1CCN(CCCOc2ccccc2)CC1 -28.1%, CCC1CCCCN1C(=O)CSc1nc(C)cc(C)n1 (stereo not given) -6.03%, COc1ccc(CC(=O)NCc2nnc(SCC(=O)Nc3ncc(C)s3)n2C)cc1 15.7%, Cc1cccc(NC(=O)c2sc3nc(N4CCOCC4)c4c(c3c2N)CCCC4)c1 11.3%, CCOC(=O)C(Cc1ccc(N)cc1)N1C(=O)c2ccccc2C1=O (stereo not given) 12.1%, Cc1ccc(C2=NN(C(=O)CSc3nc(N)cc(N)n3)C(c3ccco3)C2)cc1 (stereo not given) -23.3%, Cc1ccc(S(=O)(=O)N(C)c2ccc(OCC(=O)NC3=NCCS3)cc2)cc1 23%, CC(C)(C)OC(=O)CNC(=O)c1[nH]cnc1C(=O)N[C@@H](Cc1ccccc1)C(=O)OCc1ccccc1 52.8%, CC(C)CC1C(=O)N(Cc2cn(CC3CCCCC3)nn2)CCS(=O)(=O)N1Cc1ccc(-c2ccc(Cl)cc2)cc1 (stereo not given) -2.11%, COc1ccc(NC(=O)N2CCCC(C(=O)Nc3ccccc3OC)C2)cc1 (stereo not given) -1.11%, Cc1ccc(S(=O)(=O)N2[C@@H](Cc3ccccc3)CO[C@H]2CC(=O)OCc2ccccc2)cc1 -0.839%

Activity change, active:
CCc1ccc2nc(N(CCCN(C)C)C(=O)c3ccc4c(c3)OCCO4)sc2c1 -61.9%, O=C(Cc1cccc2ccccc12)NNC(=O)Nc1ccc(Cl)cc1 -50%, COc1ccc(CS(=O)/C(Cl)=C(/Cl)C(=O)Nc2ccc(OC)nc2)cc1 (stereo not given) -105%, Cc1csc(NC(=S)Nc2cccc(Cl)c2)n1 -99.2%, Cc1cc(C)nc(-n2ncc3c2CC(c2ccc(C(C)C)cc2)CC3=O)n1 (stereo not given) -85.9%
